Measured values taken from PubChem BioAssay AID540326 (Broad Institute, 2011).
Some of the results follow. Calls of active or inactive are those of the source.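 How the source made its calls: active means quenching, a falling signal, with AC50 below a set limit tied to the top valid dose (actives reach about 32 µM in these data); inconclusive means no clear call, values can overlap the other calls; inactive means rising signal, and the rest.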

Experiment: compounds quenching DiI signal without cells – biochemical, cherry-pick samples, plate reader fluorescence, artefact control for SR-BI HDL uptake inhibitor project, dose response (AID 540326)
Conditions: cell-free DiI-HDL fluorescence quenching, 30 min; series mostly up to 35 µM

| SMILES | AC50 |
| --- | --- |
| O=C(Nc1cccc(NC(=O)c2ccccc2[N+](=O)[O-])c1)c1ccccc1Cl | inactive |
| Cc1cc(NC(=O)Nc2ccccc2)n(-c2ccccc2)n1 | inactive |
| CCCCC(=O)Nc1nc(C)c(-c2csc(Nc3ccc(Cl)cc3)n2)s1 | 1930 nM (active) |
